Data as given in publication PMC7862700, “An all-to-all approach to the identification of sequence-specific readers for epigenetic DNA modifications on cytosine”.

Columns and labels:
Experiment in all cases: DAPPL (digital affinity profiling via proximity ligation, sequencing); 10 mM Tris-HCl pH 7.5, 50 mM NaCl, 1 mM DTT, 4% glycerol, room temperature, 30 min; GST-TFs on glutathione beads, 16-mer random dsDNA library, 0.1% formaldehyde crosslink after washing; high values mean tight binding
Details in all cases: protein: recombinant; tags: N-terminal GST; dsDNA, one strand shown
ERF = target: T1, ERF (Homo sapiens, UniProt P50548 1-548)
T1 sequence: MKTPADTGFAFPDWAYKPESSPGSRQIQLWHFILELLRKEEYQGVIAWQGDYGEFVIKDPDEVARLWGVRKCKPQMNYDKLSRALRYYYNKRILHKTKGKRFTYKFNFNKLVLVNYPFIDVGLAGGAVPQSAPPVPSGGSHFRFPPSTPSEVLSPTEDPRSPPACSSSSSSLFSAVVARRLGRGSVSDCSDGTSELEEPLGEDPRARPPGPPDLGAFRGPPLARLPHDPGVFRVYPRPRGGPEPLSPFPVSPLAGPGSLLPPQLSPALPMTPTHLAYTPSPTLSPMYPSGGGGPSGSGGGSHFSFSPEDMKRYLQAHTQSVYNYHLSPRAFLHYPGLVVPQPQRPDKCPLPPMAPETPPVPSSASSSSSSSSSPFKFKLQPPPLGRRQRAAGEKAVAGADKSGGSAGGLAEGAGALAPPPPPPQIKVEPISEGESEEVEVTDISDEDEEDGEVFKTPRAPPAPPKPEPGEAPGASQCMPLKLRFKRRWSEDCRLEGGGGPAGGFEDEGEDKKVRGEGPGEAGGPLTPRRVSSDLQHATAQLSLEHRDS
In short: (§1)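 Binding signal is given per hexamer as its read frequency for a factor divided by its frequency in the tag-only sample. GST-fused human transcription factors were expressed in yeast, captured on glutathione beads, barcoded with DNA and pooled with that sample, then incubated with 200 nmole of a 16-mer random double-stranded DNA library in Tris/NaCl/DTT/glycerol buffer for 30 min at room temperature. The pools were then washed, crosslinked, proximity-ligated, amplified by PCR and sequenced on an Illumina NextSeq500.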

ETV3L = target: T2, ETV3L (Homo sapiens, UniProt Q6ZN32 1-361)
T2 sequence: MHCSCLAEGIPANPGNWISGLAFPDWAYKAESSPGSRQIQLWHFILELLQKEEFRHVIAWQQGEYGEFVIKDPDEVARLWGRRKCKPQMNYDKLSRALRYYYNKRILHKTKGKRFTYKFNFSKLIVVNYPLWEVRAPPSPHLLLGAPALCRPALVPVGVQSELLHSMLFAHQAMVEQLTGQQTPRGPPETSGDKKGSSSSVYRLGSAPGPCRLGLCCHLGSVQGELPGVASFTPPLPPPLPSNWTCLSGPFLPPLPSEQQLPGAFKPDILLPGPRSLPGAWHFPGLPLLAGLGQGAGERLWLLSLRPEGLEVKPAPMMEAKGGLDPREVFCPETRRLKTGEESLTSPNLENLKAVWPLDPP
In short: as §1

ETS2 = target: T3, ETS2 (Homo sapiens, UniProt P15036 1-469)
T3 sequence: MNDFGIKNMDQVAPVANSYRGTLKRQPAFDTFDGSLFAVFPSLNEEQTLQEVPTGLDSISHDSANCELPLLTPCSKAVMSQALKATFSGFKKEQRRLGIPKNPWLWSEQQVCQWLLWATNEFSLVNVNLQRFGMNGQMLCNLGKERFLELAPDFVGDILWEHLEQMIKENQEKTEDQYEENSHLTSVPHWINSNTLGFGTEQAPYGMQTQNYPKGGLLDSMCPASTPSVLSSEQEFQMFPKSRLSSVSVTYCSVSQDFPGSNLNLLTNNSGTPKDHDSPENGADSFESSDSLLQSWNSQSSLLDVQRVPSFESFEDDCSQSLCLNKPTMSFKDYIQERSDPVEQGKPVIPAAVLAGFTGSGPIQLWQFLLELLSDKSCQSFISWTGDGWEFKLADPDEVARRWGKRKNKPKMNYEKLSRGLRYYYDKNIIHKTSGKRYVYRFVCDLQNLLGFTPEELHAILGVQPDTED
In short: as §1

SPDEF = target: T4, SPDEF (Homo sapiens, UniProt O95238 1-335)
T4 sequence: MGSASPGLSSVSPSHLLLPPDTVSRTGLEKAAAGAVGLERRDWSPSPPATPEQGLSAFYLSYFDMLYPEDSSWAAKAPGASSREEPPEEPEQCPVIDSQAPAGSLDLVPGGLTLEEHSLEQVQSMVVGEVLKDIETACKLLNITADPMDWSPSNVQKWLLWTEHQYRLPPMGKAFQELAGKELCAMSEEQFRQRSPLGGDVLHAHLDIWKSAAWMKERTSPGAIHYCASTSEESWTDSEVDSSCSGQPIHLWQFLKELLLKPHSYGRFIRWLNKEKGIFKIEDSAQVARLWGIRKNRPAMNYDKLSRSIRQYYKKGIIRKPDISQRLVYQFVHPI
In short: as §1

ETV7 = target: T5, ETV7 (Homo sapiens, UniProt Q9Y603 1-341)
T5 sequence: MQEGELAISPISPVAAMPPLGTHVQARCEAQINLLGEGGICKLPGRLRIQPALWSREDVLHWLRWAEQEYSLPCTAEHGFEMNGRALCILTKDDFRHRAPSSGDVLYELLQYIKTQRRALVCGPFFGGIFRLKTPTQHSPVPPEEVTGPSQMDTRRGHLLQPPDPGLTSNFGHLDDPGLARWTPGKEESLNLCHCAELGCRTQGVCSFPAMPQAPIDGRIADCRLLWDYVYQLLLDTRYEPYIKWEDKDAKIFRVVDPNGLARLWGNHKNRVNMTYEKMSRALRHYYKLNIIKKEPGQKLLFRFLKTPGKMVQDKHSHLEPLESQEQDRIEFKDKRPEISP
In short: as §1

ELF5 = target: T6, ELF5 (Homo sapiens, UniProt Q9UKW6-2 1-255)
T6 sequence: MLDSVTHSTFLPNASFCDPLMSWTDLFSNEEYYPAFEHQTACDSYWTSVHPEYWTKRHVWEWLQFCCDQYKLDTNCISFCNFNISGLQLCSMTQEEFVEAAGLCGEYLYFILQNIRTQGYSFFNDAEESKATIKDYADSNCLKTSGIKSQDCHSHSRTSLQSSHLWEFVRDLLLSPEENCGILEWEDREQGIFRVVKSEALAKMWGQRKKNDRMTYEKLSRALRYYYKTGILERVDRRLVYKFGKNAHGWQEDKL
In short: as §1

ETV3 = target: T7, ETV3 (Homo sapiens, UniProt P41162-2 1-143)
T7 sequence: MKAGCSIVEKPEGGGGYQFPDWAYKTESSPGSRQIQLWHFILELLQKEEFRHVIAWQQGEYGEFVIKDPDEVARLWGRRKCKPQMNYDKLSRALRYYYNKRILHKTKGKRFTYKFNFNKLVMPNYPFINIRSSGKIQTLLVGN
In short: as §1

ETV6 = ETV6 (Homo sapiens, UniProt P41212 1-452)
In short: as §1

Chain of ETV6 (P41212 whole entry): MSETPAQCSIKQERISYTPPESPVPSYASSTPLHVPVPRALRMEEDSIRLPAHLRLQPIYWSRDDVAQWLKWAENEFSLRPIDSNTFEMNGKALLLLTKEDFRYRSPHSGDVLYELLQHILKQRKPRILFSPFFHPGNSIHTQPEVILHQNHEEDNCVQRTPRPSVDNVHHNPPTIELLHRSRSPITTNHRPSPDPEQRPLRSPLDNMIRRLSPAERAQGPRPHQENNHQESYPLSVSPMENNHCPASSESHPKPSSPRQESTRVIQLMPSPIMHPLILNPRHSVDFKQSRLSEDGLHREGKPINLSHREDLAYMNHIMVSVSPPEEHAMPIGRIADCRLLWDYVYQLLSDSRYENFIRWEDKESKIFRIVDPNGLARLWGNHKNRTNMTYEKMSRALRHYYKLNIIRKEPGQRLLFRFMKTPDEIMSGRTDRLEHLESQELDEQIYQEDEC

Sequence | binding signal (ERF) | binding signal (ETV3L) | binding signal (ETS2) | binding signal (SPDEF) | binding signal (ETV7) | binding signal (ELF5) | binding signal (ETV3) | binding signal (ETV6)
CCCCCA | 1.06 fold enrichment (6-mer frequency, TF over GST control) | 1.21 fold enrichment (6-mer frequency, TF over GST control) | 1.19 fold enrichment (6-mer frequency, TF over GST control) | 1.22 fold enrichment (6-mer frequency, TF over GST control) | 1.11 fold enrichment (6-mer frequency, TF over GST control) | 1.24 fold enrichment (6-mer frequency, TF over GST control) | 1.3 fold enrichment (6-mer frequency, TF over GST control) | 1.19 fold enrichment (6-mer frequency, TF over GST control)
CGTCAC | 1.15 fold enrichment (6-mer frequency, TF over GST control) | 1.15 fold enrichment (6-mer frequency, TF over GST control) | 1.27 fold enrichment (6-mer frequency, TF over GST control) | 1.21 fold enrichment (6-mer frequency, TF over GST control) | 1.13 fold enrichment (6-mer frequency, TF over GST control) | 1.16 fold enrichment (6-mer frequency, TF over GST control) | 1.11 fold enrichment (6-mer frequency, TF over GST control) | 1.24 fold enrichment (6-mer frequency, TF over GST control)
AAATAG | 1.11 fold enrichment (6-mer frequency, TF over GST control) | 1.15 fold enrichment (6-mer frequency, TF over GST control) | 1.12 fold enrichment (6-mer frequency, TF over GST control) | 1 fold enrichment (6-mer frequency, TF over GST control) | 1.23 fold enrichment (6-mer frequency, TF over GST control) | 1.14 fold enrichment (6-mer frequency, TF over GST control) | 1.21 fold enrichment (6-mer frequency, TF over GST control) | 1.18 fold enrichment (6-mer frequency, TF over GST control)
TGAAAC | 1.17 fold enrichment (6-mer frequency, TF over GST control) | 1.17 fold enrichment (6-mer frequency, TF over GST control) | 1.3 fold enrichment (6-mer frequency, TF over GST control) | 1.28 fold enrichment (6-mer frequency, TF over GST control) | 1.28 fold enrichment (6-mer frequency, TF over GST control) | 1.15 fold enrichment (6-mer frequency, TF over GST control) | 1.28 fold enrichment (6-mer frequency, TF over GST control) | 1.13 fold enrichment (6-mer frequency, TF over GST control)
TAAATC | 1.24 fold enrichment (6-mer frequency, TF over GST control) | 1.29 fold enrichment (6-mer frequency, TF over GST control) | 1.33 fold enrichment (6-mer frequency, TF over GST control) | 1.33 fold enrichment (6-mer frequency, TF over GST control) | 1.22 fold enrichment (6-mer frequency, TF over GST control) | 1.15 fold enrichment (6-mer frequency, TF over GST control) | 1.18 fold enrichment (6-mer frequency, TF over GST control) | 1.29 fold enrichment (6-mer frequency, TF over GST control)
AACATG | 1.21 fold enrichment (6-mer frequency, TF over GST control) | 1.17 fold enrichment (6-mer frequency, TF over GST control) | 1.14 fold enrichment (6-mer frequency, TF over GST control) | 1.11 fold enrichment (6-mer frequency, TF over GST control) | 1.05 fold enrichment (6-mer frequency, TF over GST control) | 1.15 fold enrichment (6-mer frequency, TF over GST control) | 1.11 fold enrichment (6-mer frequency, TF over GST control) | 1.25 fold enrichment (6-mer frequency, TF over GST control)
TGGCAG | 1.11 fold enrichment (6-mer frequency, TF over GST control) | 1.12 fold enrichment (6-mer frequency, TF over GST control) | 1.05 fold enrichment (6-mer frequency, TF over GST control) | 1.05 fold enrichment (6-mer frequency, TF over GST control) | 1.04 fold enrichment (6-mer frequency, TF over GST control) | 1.09 fold enrichment (6-mer frequency, TF over GST control) | 1.16 fold enrichment (6-mer frequency, TF over GST control) | 1.09 fold enrichment (6-mer frequency, TF over GST control)
